This is an account of results in publication PMC11062922 (Nature Chemical Biology, 2023).

Common to all, as to design: species or system human, MV4-11 + K-562 + COLO205 + SK-N-BE2 + OVCAR-8
The test system of one assay is ADCK3. The conditions noted are these: read-out: apparent Kd, compound concentrations: 100 nM and 1000 nM (sheet 'Samples'), n = 1.
A further assay has as its system GALK1. The conditions noted are these: read-out: apparent Kd; compound concentrations: 100 nM and 1000 nM (sheet 'Samples'), CATDS: 0.119899430557505; n = 1.
The test system of the next assay is MAPK14. Conditions: read-out: apparent Kd; compound concentrations: 100 nM and 1000 nM (sheet 'Samples'), CATDS: 0.15490410585255601; n = 1.
For a further assay, the system named is MAPK1. Conditions: read-out: apparent Kd; compound concentrations: 100 nM and 1000 nM (sheet 'Samples'), CATDS: 0.12427254642557201; n = 1.
The subject of the next assay is PIK3CD. The conditions noted are these: read-out: apparent Kd, compound concentrations: 100 nM and 1000 nM (sheet 'Samples'), n = 1.
The next assay has as its system PIM2. The conditions noted are these: read-out: apparent Kd, compound concentrations: 100 nM and 1000 nM (sheet 'Samples'), n = 1.
In another assay the test system is STK16. Conditions: read-out: apparent Kd; compound concentrations: 100 nM and 1000 nM (sheet 'Samples'), CATDS: 0.13061388910889801; n = 1.
The next assay deals with ADCK1. The conditions noted are these: read-out: apparent Kd; compound concentrations: 100 nM and 1000 nM (sheet 'Samples'), CATDS: 8.5431360664487602E-2; n = 1.
In another assay the test system is ATM. Conditions: read-out: apparent Kd; compound concentrations: 100 nM and 1000 nM (sheet 'Samples'), CATDS: 0.154535696206207; n = 1.
A further assay relates to CDC42BPG. Conditions: read-out: apparent Kd; compound concentrations: 100 nM and 1000 nM (sheet 'Samples'), CATDS: 7.3873319351317801E-2; n = 1.
The subject of a further assay is CDKL5. The conditions noted are these: read-out: apparent Kd; compound concentrations: 100 nM and 1000 nM (sheet 'Samples'), CATDS: 0.103192047261391; n = 1.
A further assay relates to CLK1. Conditions: read-out: apparent Kd; compound concentrations: 100 nM and 1000 nM (sheet 'Samples'), CATDS: 0.10181470937503199; n = 1.
A further assay has as its system CLK2. Conditions: read-out: apparent Kd; compound concentrations: 100 nM and 1000 nM (sheet 'Samples'), CATDS: 0.42234286586488101; n = 1.
For the next assay, the system named is CLK4. Conditions: read-out: apparent Kd; compound concentrations: 100 nM and 1000 nM (sheet 'Samples'), CATDS: 0.12045713212899201; n = 1.
The next assay has as its system PRKAG2. Conditions: read-out: apparent Kd; compound concentrations: 100 nM and 1000 nM (sheet 'Samples'), CATDS: 7.6138264702913502E-2; n = 1.
Another assay relates to ADRBK1. Conditions: read-out: apparent Kd; compound concentrations: 100 nM and 1000 nM (sheet 'Samples'), CATDS: 0.28294798490762901; n = 1.
For another assay, the system named is AKT2. The conditions noted are these: read-out: apparent Kd, compound concentrations: 100 nM and 1000 nM (sheet 'Samples'), n = 1.
The next assay has as its system AKT1. The conditions noted are these: read-out: apparent Kd; compound concentrations: 100 nM and 1000 nM (sheet 'Samples'), CATDS: 7.0300825665370006E-2; n = 1.
Another assay concerns AKT3. Conditions: read-out: apparent Kd; compound concentrations: 100 nM and 1000 nM (sheet 'Samples'), CATDS: 7.9002074728764499E-2; n = 1.
The test system of a further assay is CAMK4. Conditions: read-out: apparent Kd; compound concentrations: 100 nM and 1000 nM (sheet 'Samples'), CATDS: 6.2704005161184906E-2; n = 1.
The next assay concerns CSNK1A1. Conditions: read-out: apparent Kd; compound concentrations: 100 nM and 1000 nM (sheet 'Samples'), CATDS: 6.8994714696940407E-2; n = 1.
The next assay concerns MAP2K1. Conditions: read-out: apparent Kd; compound concentrations: 100 nM and 1000 nM (sheet 'Samples'), CATDS: 7.1306793514003305E-2; n = 1.
Another assay deals with MAP2K2. The conditions noted are these: read-out: apparent Kd; compound concentrations: 100 nM and 1000 nM (sheet 'Samples'), CATDS: 7.3872380173305399E-2; n = 1.
The test system of the next assay is MAPK9. The conditions noted are these: read-out: apparent Kd; compound concentrations: 100 nM and 1000 nM (sheet 'Samples'), CATDS: 6.4176537599483302E-2; n = 1.
For a further assay, the system named is NQO1. Conditions: read-out: apparent Kd; compound concentrations: 100 nM and 1000 nM (sheet 'Samples'), CATDS: 8.1829364824624801E-2; n = 1.
For the next assay, the system named is PYGL. Conditions: read-out: apparent Kd; compound concentrations: 100 nM and 1000 nM (sheet 'Samples'), CATDS: 6.9677029727435405E-2; n = 1.
The next assay concerns RIOK2. Conditions: read-out: apparent Kd; compound concentrations: 100 nM and 1000 nM (sheet 'Samples'), CATDS: 6.63813283152343E-2; n = 1.
The subject of another assay is SMC4. Conditions: read-out: apparent Kd; compound concentrations: 100 nM and 1000 nM (sheet 'Samples'), CATDS: 6.4174106680799994E-2; n = 1.

Structures are written as SMILES. Read-outs that look alike come from different tables or passages of the source.

Turning to `Cc1ccc(NC(=O)c2ccnc(N3CCN(C)CC3)c2)cc1-c1ccc(C(=O)NCC2CC2)cc1` [GW775604X], the potency estimated from few doses in the assay with ADCK3 (CATDS: 0.117650755909267) is 1660 nM; with GALK1, 1570 nM; in the assay with MAPK14, 840 nM; in the assay with MAPK1, 1430 nM; with PIK3CD (CATDS: 0.661841764967533), 59 nM; in the assay on PIM2 (CATDS: 0.117779820663657) it was 1650 nM. The potency estimated from few doses in the assay on STK16 was 1250 nM.

In the case of `CCOc1ccc2c(-c3ccnc(Nc4cccc(C(F)(F)F)c4)n3)cnn2n1` [GW811761X], the potency estimated from few doses in the assay on ADCK1 was 1140 nM; in the assay on ATM, 257 nM; in the assay with CDC42BPG, 2020 nM; in the assay with CDKL5 it was 644 nM; in the assay with CLK1, 667 nM; in the assay on CLK2 it was 49.8 nM. The potency estimated from few doses in the assay on CLK4 is 438 nM; in the assay with PIK3CD (CATDS: 0.16747258598029099), 220 nM; in the assay with PRKAG2, 1760 nM.

For the compound `CNC(=O)c1cncc(/C=C/c2ccccc2Cl)c1` [GW445017X], in the assay on ADCK3 (CATDS: 1), the potency estimated from few doses is 747 nM.

Take `O=C1NC(=O)C(c2c[nH]c3ccccc23)=C1c1ccccc1` [RO0316849-000]: the potency estimated from few doses in the assay on ADCK3 (CATDS: 0.47545697813848398) is 812 nM; with ADRBK1, 2270 nM; in the assay on AKT2 (CATDS: 0.297394073145339) it was 2010 nM.

For the compound `O=C(NC1CCN(c2ccnc(Nc3ccc(F)cc3)n2)C1)c1cc2ccccc2s1` (centres unmarked) [GSK1379716A], the potency estimated from few doses is 1140 nM in the assay with ADCK3 (CATDS: 8.9568558281788502E-2); 1780 nM in the assay on AKT1; 1740 nM with AKT2 (CATDS: 7.1049746121653101E-2); 1420 nM in the assay with AKT3; 2280 nM in the assay on CAMK4; 1850 nM in the assay on CSNK1A1. The potency estimated from few doses in the assay with MAP2K1 is 1730 nM; in the assay on MAP2K2, 1610 nM; in the assay with MAPK9 it was 2160 nM; in the assay with NQO1 it was 1330 nM; in the assay on PIM2 (CATDS: 7.6487231298609404E-2), 1500 nM; with PYGL, 1810 nM. Moreover, the potency estimated from few doses in the assay with RIOK2 was 2010 nM; in the assay on SMC4 it was 2160 nM.

Turning to `O=C(Nc1cccc(-c2nn3ccccc3c2-c2ccnc(Nc3cccc(F)c3)n2)c1)c1c(F)ccc(F)c1Cl` [GSK357952A], the potency estimated from few doses in the assay on ADCK3 (CATDS: 1) was 131 nM.
